These sequences were tested against T1, Pan (Drosophila melanogaster, UniProt P91943 258-356) (assay: FP; 33 mM phosphate pH 7.0, 90 mM NaCl, 0.01% Tween 20, 0.1 mM DTT, 0.5% agarose; room temperature). Details: tags: N-GST (pGEX-6P-1, kept); dsDNA, one strand shown.
T1 sequence: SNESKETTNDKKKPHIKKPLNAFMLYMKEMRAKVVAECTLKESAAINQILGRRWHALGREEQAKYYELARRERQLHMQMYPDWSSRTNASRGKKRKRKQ
For AGTCTTCGATAAA, the binding signal was 7.5 Kd / Kd of best base at the position. In the case of AGTCTTTGATCAA, the binding signal is reported as 2.02 Kd / Kd of best base at the position. With AGTGTTTGATAAA the binding signal was 2.49 Kd / Kd of best base at the position. In the case of AGTCTTTGTTAAA, the binding signal is reported as 4.66 Kd / Kd of best base at the position. For AGTCTATGATAAA, the binding signal was 8.1 Kd / Kd of best base at the position. AGTCTTTGATTAA was tested, and the binding signal was 1.63 Kd / Kd of best base at the position. For AGTCGTTGATAAA, the binding signal was 9.13 Kd / Kd of best base at the position. AGTCTTTGCTAAA was tested, and the binding signal was 2.06 Kd / Kd of best base at the position. In the case of GGTCTTTGATAAA, the binding signal is reported as 1.08 Kd / Kd of best base at the position. For TGTCTTTGATAAA, the binding signal was 1.34 Kd / Kd of best base at the position. ACTCTTTGATAAA was tested, and the binding signal was 1.97 Kd / Kd of best base at the position. For AGTCATTGATAAA, the binding signal was 7.68 Kd / Kd of best base at the position. For AGTATTTGATAAA, the binding signal was 5.89 Kd / Kd of best base at the position. AGTCTTTGAAAAA was tested, and the binding signal was 2.52 Kd / Kd of best base at the position. In the case of AGTCTTTGATGAA, the binding signal is reported as 1.49 Kd / Kd of best base at the position. ATTCTTTGATAAA was tested, and the binding signal was 1.9 Kd / Kd of best base at the position. With AGTCTTTTATAAA the binding signal was 3.15 Kd / Kd of best base at the position. In the case of AGTCTTTAATAAA, the binding signal is reported as 4.58 Kd / Kd of best base at the position. AGTCTTTGACAAA was tested, and the binding signal was 4.34 Kd / Kd of best base at the position. With AGTCTTTGATAAT the binding signal was 1.35 Kd / Kd of best base at the position. In the case of AGTCTTTGGTAAA, the binding signal is reported as 1.21 Kd / Kd of best base at the position. For AGTCTTTGATAAC, the binding signal was 4.04 Kd / Kd of best base at the position. AGACTTTGATAAA was tested, and the binding signal was 1.18 Kd / Kd of best base at the position. In the case of AGTCTGTGATAAA, the binding signal is reported as 7.87 Kd / Kd of best base at the position. In the case of AGTCTTTGATATA, the binding signal is reported as 1.14 Kd / Kd of best base at the position. AGCCTTTGATAAA was tested, and the binding signal was 2.89 Kd / Kd of best base at the position. For AGTCTTTGAGAAA, the binding signal was 1.72 Kd / Kd of best base at the position. In the case of AGTCTTTCATAAA, the binding signal is reported as 8.7 Kd / Kd of best base at the position. In the case of AGGCTTTGATAAA, the binding signal is reported as 4.74 Kd / Kd of best base at the position. CGTCTTTGATAAA was tested, and the binding signal was 2.92 Kd / Kd of best base at the position. For AATCTTTGATAAA, the binding signal was 6.88 Kd / Kd of best base at the position. In the case of AGTCTTGGATAAA, the binding signal is reported as 5.87 Kd / Kd of best base at the position. With AGTCCTTGATAAA the binding signal was 5.41 Kd / Kd of best base at the position. In the case of AGTCTTTGATACA, the binding signal is reported as 2.07 Kd / Kd of best base at the position. In the case of AGTTTTTGATAAA, the binding signal is reported as 5.89 Kd / Kd of best base at the position. For AGTCTTAGATAAA, the binding signal was 10.4 Kd / Kd of best base at the position. With AGTCTTTGATAAG the binding signal was 3.01 Kd / Kd of best base at the position.
